A selection: hits, their analogues and other compounds. The true share with any hit is near 6.6%.
HepG2 viability = qHTS for Inhibitors of TGF-b: Cytotox Counterscreen | 410,000 compounds, 0.76% hits | AID 588856, 2011 | Potency, µM (series often up to 46.1 µM), for the others: at the top dose activity change, negative = cytotoxicity, usual class: cytotoxic | HepG2 CAGA-GFP viability, ATP luminescence, 18 h
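HepG2 CAGA-GFP cells (1000/well, DMEM with 1% FBS) received compound, then TGF-beta at 500 pg/mL final, and were incubated 18 hours at 37 degrees C. Viability was read by CellTiter-Glo luminescence. Media-only wells were set as complete cell-killing and DMSO as no toxicity.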
TGFb inhibitor = qHTS for Inhibitors of TGF-b | 410,000 compounds, 1.2% hits | Potency, µM (titrated, usually from 46.1 µM), for the others: top-dose activity, negative = inhibition, most hits filed as inhibitors | HepG2 CAGA-GFP TGF-b/SMAD3 reporter, GFP fluorescence, 18 h; TGF-beta stimulated, 500 pg/mL final; note: % is set by controls: 0 for no effect and ±100 for the full control effect; nearly all actives have a fitted effect of over 65% in size
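Cell-based qHTS in HEPG2 carrying a CAGA-GFP Smad reporter; compounds added before 500 pg/mL final TGF-beta, 18 h incubation at 37 degrees C, GFP fluorescence quantified per cell by imaging cytometry.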
HT1080-NT tox = qHTS for induction of synthetic lethality in tumor cells producing 2HG: qHTS for the HT-1080-NT fibrosarcoma cell line. AID 686970, 2013. 360,000 compounds, 1.6% hits. Potency, µM (series often up to 46.1 µM), for inactives: at the highest dose activity, negative = less viability, usual class: cytotoxic. HT-1080-NT fibrosarcoma viability, CellTiter-Glo ATP luminescence, 48 h;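 note: NT is the 2HG producing partner of a matched IDH1 knockdown line; 0% = DMSO-treated cells and -100% = media-only wells without cells; nearly all actives have a fitted effect of over 55% in size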
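750 cells/well, RPMI + 5% FBS; 2 h settle, compound pin-transfer, 48 h at 37 degrees C. CellTiter-Glo 10 min RT, luminescence. Normalized to DMSO and media-only wells.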
KB-V1 cytotox = qHTS assay for MDR1-selective chemotherapeutics: Primary screen using the drug-selected MDR subline cells KB-V1. KB-V1 MDR cells viability, CellTiter-Glo, 72 h. Potency, µM (top dose mostly 46.1 µM), usual class: cytotoxic. 400,000 compounds, 3.4% hits. AID 1347076, 2019; note: % is set by controls: 0 for no effect and ±100 for the full control effect; nearly all actives have a fitted effect of over 60% in size
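In this primary screen, KB-V1 cells overexpressing P-gp are incubated with library compounds (lowest to highest concentration) for 72 h at 37 degrees C before a luminescent ATP viability read.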
HT1080 IDH1KD tx = qHTS for induction of synthetic lethality in tumor cells producing 2HG: qHTS for the HT-1080-IDH1KD cell line; HT-1080 IDH1 knockdown viability, ATP luminescence, 48 h; Potency, µM (titrated, usually from 46.1 µM), inactives show at the top dose activity, negative = toxicity, hits mostly cytotoxic; 360,000 compounds, 2% hits; AID 686971, 2013;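 note: 0% = DMSO wells and -100% = cell-free medium wells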
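HT-1080-IDH1KD cells (IDH1 knocked down), 750/well in RPMI with 5% FBS, treated with compound 48 h at 37 degrees C. Viability by CellTiter-Glo luminescence, normalised to DMSO and no-cell wells; concentration-response curves classed.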
KB-3-1 cytotox = qHTS assay for MDR1-selective chemotherapeutics: Primary screen using the parental adenocarcinoma cell KB-3-1; 400,000 compounds, 1.4% hits; Potency, µM (series often up to 46.1 µM), usual class: cytotoxic; KB-3-1 viability, CellTiter-Glo ATP luminescence, 72 h; AID 1347075, 2019; note: % is set by controls: 0 for no effect and ±100 for the full control effect; nearly all actives have a fitted effect of over 60% in size
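Luminescent ATP read-out (CellTiter-Glo) measures survival of drug-naive KB-3-1 cells after 72 h compound exposure at 37 °C. Titration series was screened from lowest to highest concentration, with DMSO vehicle plates as background controls.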
Starred values were filed as active, the others as inactive; ! = not active in a repeat. Calls come from the whole dose curve; as a rule, active = well fitted curve in the direction sought with a large enough effect; inconclusive = small, poorly fitted or top-dose-only effect, or another doubt; inactive = no such curve, though single readings can be large; an effect the other way counts as inactive or inconclusive. Potency is the fitted concentration of half-maximal effect.

What do the screens show for `CC(=O)Nc1ccccc1N(CC(O)Cn1c2ccccc2c2ccccc21)S(=O)(=O)c1ccc(C)cc1` (stereo not given)?
HepG2 viability: -20.5%; TGFb inhibitor: inconclusive; HT1080-NT tox: inconclusive; KB-V1 cytotox: inconclusive; HT1080 IDH1KD tx: 14.6µM*; KB-3-1 cytotox: inactive

What do the screens show for `Cc1ccc2c(CC(=O)N(Cc3ccc(Cl)cc3)Cc3ccco3)coc2c1`?
HepG2 viability: -35.0%

What do the screens show for `C(#Cc1ccccc1)C[N+]1(CC#Cc2cccc3ccccc23)CCCC1`?
HepG2 viability: -9.7%; TGFb inhibitor: inconclusive; HT1080-NT tox: inconclusive; KB-V1 cytotox: inactive; HT1080 IDH1KD tx: inconclusive; KB-3-1 cytotox: 16.4µM*

How did C[C@H]1CN([C@@H](C)CO)C(=O)Cc2cc(NS(=O)(=O)c3ccc(Cl)cc3)ccc2O[C@@H]1CN(C)C(=O)Nc1cccc2ccccc12 do in these assays?
HepG2 viability: -0.9%; TGFb inhibitor: -23.6%; HT1080-NT tox: -0.3%; KB-V1 cytotox: inconclusive; HT1080 IDH1KD tx: 0.3%; KB-3-1 cytotox: inactive

How did O=C(Nc1ccc(OC(F)F)cc1)Nc1cccc(C(F)(F)F)c1 do in these assays?
HepG2 viability: 8.91µM*; TGFb inhibitor: inconclusive; HT1080-NT tox: inconclusive; KB-V1 cytotox: 13µM*; HT1080 IDH1KD tx: inconclusive; KB-3-1 cytotox: 8.2µM*

Results for COc1ccc(CNc2ncnc3cc(Cl)ccc23)cc1OC ?
HepG2 viability: -25.7%; TGFb inhibitor: inconclusive; HT1080-NT tox: -18.2%; KB-V1 cytotox: 20.6µM*; HT1080 IDH1KD tx: -22.9%; KB-3-1 cytotox: inconclusive

How did CCCCNc1c(-c2ccc(OC)c(SC(C)CC)c2)nc2cc(C)ccn12 (stereo not given) do in these assays?
HepG2 viability: 11.2µM*; TGFb inhibitor: 11.2µM*; HT1080-NT tox: 20.6µM*; KB-V1 cytotox: inactive; HT1080 IDH1KD tx: 23.1µM*; KB-3-1 cytotox: inconclusive

How did Cc1ccc(S(=O)(=O)N2CCCC2C(=O)N(C)Cc2cccs2)cc1 (stereo not given) do in these assays?
HepG2 viability: 0.6%; TGFb inhibitor: -5.3%; HT1080-NT tox: 6.1%; KB-V1 cytotox: 20.6µM*; HT1080 IDH1KD tx: 12.4%; KB-3-1 cytotox: inactive

What do the screens show for `CN(C)c1ccc(-c2nc3ccccc3n2C)cc1`?
HepG2 viability: 8.91µM*; TGFb inhibitor: inconclusive; HT1080-NT tox: inconclusive; KB-V1 cytotox: inconclusive; HT1080 IDH1KD tx: 11.2µM*; KB-3-1 cytotox: inconclusive

Results for CCCn1c(=O)c(C(=O)Nc2ccccc2C)c(O)c2ccccc21 ?
HepG2 viability: -0.3%; TGFb inhibitor: 15.3%; HT1080-NT tox: 0.8%; KB-V1 cytotox: 20.6µM*; HT1080 IDH1KD tx: 24.5%; KB-3-1 cytotox: inactive

Results for O=C(NCc1ccccc1)c1cc(C2CCCCN2C(=O)OCCF)on1 (stereo not given) ?
HepG2 viability: -1.8%; TGFb inhibitor: 17.4%; HT1080-NT tox: 0.9%; KB-V1 cytotox: inactive; HT1080 IDH1KD tx: 8.3%; KB-3-1 cytotox: inactive

How did COc1ccc(OC)c(Nc2nc(NCc3ccco3)nc(N)c2[N+](=O)[O-])c1 do in these assays?
HepG2 viability: -18.8%; TGFb inhibitor: inconclusive; HT1080-NT tox: -3.5%; KB-V1 cytotox: inactive; HT1080 IDH1KD tx: -2.1%; KB-3-1 cytotox: inactive

How did O=C(Nc1ccc(F)c(Cl)c1)C1Cc2c(-c3ccccc3Oc3ccccc3)ccnc2O1 (stereo not given) do in these assays?
HepG2 viability: -26.3%; TGFb inhibitor: inconclusive; HT1080-NT tox: 13µM*; KB-V1 cytotox: inactive; HT1080 IDH1KD tx: 0.0%; KB-3-1 cytotox: inactive

How did CCOc1ccc(N2CC(c3nc4ccccc4n3Cc3cccc(Cl)c3)CC2=O)cc1 (stereo not given) do in these assays?
HepG2 viability: -37.3%; TGFb inhibitor: inconclusive; KB-V1 cytotox: inactive; KB-3-1 cytotox: inactive

What do the screens show for `CNc1nc(SCc2ccccc2Cl)nc2c1CCCC2`?
HepG2 viability: -39.9%; TGFb inhibitor: inconclusive; HT1080-NT tox: inconclusive; KB-V1 cytotox: inconclusive; HT1080 IDH1KD tx: 32.6µM*; KB-3-1 cytotox: inactive

How did Cc1cccc(NC(=O)C(=O)NNC(=O)c2ccc(C(C)(C)C)cc2)c1 do in these assays?
HepG2 viability: -2.8%; TGFb inhibitor: -1.3%; HT1080-NT tox: 6.51µM*; KB-V1 cytotox: inconclusive; HT1080 IDH1KD tx: 8.2µM*; KB-3-1 cytotox: inactive

What do the screens show for `Cc1cccc(OC(=O)Cn2c(C(F)(F)F)nc3ccccc32)c1`?
HepG2 viability: -1.9%; TGFb inhibitor: -24.2%; HT1080-NT tox: 15.9%; KB-V1 cytotox: inactive; HT1080 IDH1KD tx: 17.3%; KB-3-1 cytotox: inactive

How did COc1ccccc1NC(=O)c1oc2ccccc2c1NC(=O)Cc1ccccc1 do in these assays?
HepG2 viability: -26.5%; TGFb inhibitor: 0.3%; KB-V1 cytotox: inactive; KB-3-1 cytotox: inactive

How did COc1cccc(NC(=O)Cn2c(=O)n(-c3ccccc3)c(=O)c3c4c(sc32)CCCC4)c1 do in these assays?
HepG2 viability: 3.1%; TGFb inhibitor: -4.0%; KB-V1 cytotox: inactive; KB-3-1 cytotox: inactive

Results for CC(C)c1ccc(S(=O)(=O)c2cc3cc(Br)ccc3oc2=O)cc1 ?
HepG2 viability: 5.1%; TGFb inhibitor: -19.6%; HT1080-NT tox: 13µM*; KB-V1 cytotox: inconclusive; HT1080 IDH1KD tx: 13µM*; KB-3-1 cytotox: inconclusive

What do the screens show for `Cc1cc(C)n(-c2nc3cc(Cl)ccc3nc2N2CCN(c3ccccc3F)CC2)n1`?
HepG2 viability: -43.3%; TGFb inhibitor: -24.1%; KB-V1 cytotox: inconclusive; KB-3-1 cytotox: inactive

Results for COc1ccc(Cn2c(C3CC3)nc3ccc(NC(=O)C4CC4)cc3c2=O)cc1 ?
HepG2 viability: -8.3%; TGFb inhibitor: -0.2%; HT1080-NT tox: -18.9%; KB-V1 cytotox: 23.1µM*; HT1080 IDH1KD tx: -19.9%; KB-3-1 cytotox: inconclusive

What do the screens show for `CCN1CCCC1CNC(=O)c1ccc2c(c1)N(Cc1ccccc1F)C(=O)c1ccccc1S2(=O)=O` (stereo not given)?
HepG2 viability: 1.0%; TGFb inhibitor: -3.4%; HT1080-NT tox: -5.5%; KB-V1 cytotox: inactive; HT1080 IDH1KD tx: -29.6%; KB-3-1 cytotox: inactive

How did CCn1cc(C(=O)NCc2ccccc2OC)c(=O)c2cc(S(=O)(=O)N3CCCCCC3)ccc21 do in these assays?
HepG2 viability: -4.0%; TGFb inhibitor: -17.7%; KB-V1 cytotox: inactive; KB-3-1 cytotox: inactive

Source: PubChem
